Test results: the supplement of paper PMC10849652
About 7,900 targets were measured; listed, in parts, are those with a hit and a random draw of the rest. About 0.6% of all pairs of compound and target were hits.

What was measured:
Test in all cases: log2 fold change, soluble protein after heating vs DMSO (PISA); higher = thermal stabilisation; K562 cells, 10 uM, 30 min; active = over 0.2 and 3.5 SD of the protein, either way, in both replicates (recomputed)
saracatinib = compound: CN1CCN(CCOc2cc(OC3CCOCC3)c3c(Nc4c(Cl)ccc5c4OCO5)ncnc3c2)CC1 [saracatinib]
Summary of the method: (§1)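 Quantification of soluble protein used TMTpro 16plex LC-MS/MS, with channel sums equalised. Samples were the supernatant after 21,000xg for 90 min of pooled aliquots from K562 cells (2×10^6 cells/mL) treated with 10 μM compound for 30 min, heated for 3 min over 48°C-58°C, and extracted in PBS with 0.5% NP-40 at 4°C. Values, from duplicates, describe thermal stability against control samples on a log2 fold-change scale.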

sotrastaurin = compound: CN1CCN(c2nc(C3=C(c4c[nH]c5ccccc45)C(=O)NC3=O)c3ccccc3n2)CC1 [sotrastaurin]
Summary of the method: as §1

alvocidib = compound: CN1CC[C@H](c2c(O)cc(O)c3c(=O)cc(-c4ccccc4Cl)oc23)[C@H](O)C1 [alvocidib]
Summary of the method: as §1

Tubastatin A = compound: CN1CCc2c(c3ccccc3n2Cc2ccc(C(=O)NO)cc2)C1 [Tubastatin A]
Summary of the method: as §1

[1] = compound: CNC(=O)C1=CC=CC=C1NC2=NC(=NC=C2Cl)NC3=C(C=C(C=C3)N4CCOCC4)OC
Summary of the method: as §1

defactinib = compound: CNC(=O)c1ccc(Nc2ncc(C(F)(F)F)c(NCc3nccnc3N(C)S(C)(=O)=O)n2)cc1 [defactinib]
Summary of the method: as §1

rucaparib = compound: CNCc1ccc(-c2[nH]c3cc(F)cc4c3c2CCNC4=O)cc1 [rucaparib]
Summary of the method: as §1

[2] = compound: CNc1nc(-c2ccc3c(N)n[nH]c3c2)cc(N2C[C@@H](C(=O)NC3CCCCC3)CC[C@H]2C)n1
Summary of the method: as §1

encorafenib = compound: COC(=O)N[C@@H](C)CNc1nccc(-c2cn(C(C)C)nc2-c2cc(Cl)cc(NS(C)(=O)=O)c2F)n1 [encorafenib]
Summary of the method: as §1

[3] = compound: COC(=O)[C@H](CCSC)NC(=O)C1=C(C=C(C=C1)NC[C@H](CS)N)C2=CC=CC=C2
Summary of the method: as §1

Measured: log2 fold change

SEC23A (UniProt Q15436)
UniProt Q15436, sequence (Q15436 whole entry, looked up): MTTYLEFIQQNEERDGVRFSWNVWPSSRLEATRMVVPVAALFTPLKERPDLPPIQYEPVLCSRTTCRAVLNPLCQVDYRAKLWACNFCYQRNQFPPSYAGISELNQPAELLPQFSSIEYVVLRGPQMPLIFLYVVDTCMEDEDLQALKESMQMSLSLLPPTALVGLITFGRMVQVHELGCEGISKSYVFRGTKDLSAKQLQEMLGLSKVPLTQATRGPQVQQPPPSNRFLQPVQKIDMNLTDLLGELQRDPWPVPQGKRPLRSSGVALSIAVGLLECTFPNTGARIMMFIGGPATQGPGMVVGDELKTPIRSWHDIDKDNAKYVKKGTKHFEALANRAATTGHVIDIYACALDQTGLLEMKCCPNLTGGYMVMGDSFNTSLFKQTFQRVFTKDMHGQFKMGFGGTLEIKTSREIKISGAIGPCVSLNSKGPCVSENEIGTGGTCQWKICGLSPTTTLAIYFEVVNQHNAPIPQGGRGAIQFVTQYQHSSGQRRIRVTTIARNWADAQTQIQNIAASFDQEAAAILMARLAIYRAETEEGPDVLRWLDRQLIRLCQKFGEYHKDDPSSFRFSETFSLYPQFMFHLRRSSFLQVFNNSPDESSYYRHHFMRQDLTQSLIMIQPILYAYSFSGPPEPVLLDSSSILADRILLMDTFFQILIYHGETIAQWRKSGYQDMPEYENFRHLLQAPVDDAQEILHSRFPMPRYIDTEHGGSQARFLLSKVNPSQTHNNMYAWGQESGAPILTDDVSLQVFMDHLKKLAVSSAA
active: rucaparib 0.296
inactive: saracatinib 0.133 | sotrastaurin 0.008 | alvocidib -0.066 | Tubastatin A -0.008 | [1] -0.019 | defactinib -0.078 | [2] 0.037 | encorafenib -0.171 | [3] -0.035

SH3GLB2 (UniProt Q9NR46)
inactive: saracatinib -0.059 | sotrastaurin -0.08 | alvocidib -0.13 | Tubastatin A 0.024 | [1] -0.048 | defactinib -0.148 | rucaparib 0.042 | [2] -0.02 | encorafenib 0.029 | [3] -0.086

RCC1 isoform 2 (UniProt P18754)
inactive: saracatinib -0.076 | sotrastaurin -0.049 | alvocidib -0.234 | Tubastatin A 0.164 | [1] -0.083 | defactinib -0.224 | rucaparib -0.008 | [2] 0.146 | encorafenib 0.045 | [3] -0.07

RTF2 (UniProt Q9BY42)
UniProt Q9BY42, sequence (Q9BY42 whole entry, looked up): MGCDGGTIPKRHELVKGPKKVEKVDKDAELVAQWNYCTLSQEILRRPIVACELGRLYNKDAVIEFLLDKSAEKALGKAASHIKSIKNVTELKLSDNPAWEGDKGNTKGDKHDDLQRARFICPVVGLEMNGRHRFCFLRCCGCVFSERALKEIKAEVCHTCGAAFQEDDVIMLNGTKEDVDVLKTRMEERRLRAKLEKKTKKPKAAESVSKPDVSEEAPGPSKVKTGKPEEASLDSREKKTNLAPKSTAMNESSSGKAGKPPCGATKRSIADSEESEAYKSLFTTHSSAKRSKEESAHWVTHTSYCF
inactive: saracatinib -0.021 | sotrastaurin -0.007 | alvocidib -0.01 | Tubastatin A 0.099 | [1] 0.083 | defactinib -0.151 | rucaparib 0.027 | [2] -0.142 | encorafenib 0.058 | [3] -0.045

RPS6KA1 isoform 2 (UniProt Q15418)
inactive: saracatinib 0.02 | sotrastaurin -0.067 | alvocidib -0.012 | Tubastatin A 0.005 | [1] -0.088 | defactinib -0.258 | rucaparib -0.108 | [2] -0.101 | encorafenib -0.018 | [3] -0.015

SFXN5 (UniProt Q8TD22)
inactive: saracatinib 0.106 | sotrastaurin -0.014 | alvocidib -0.098 | Tubastatin A -0.053 | [1] 0.019 | defactinib 0.017 | rucaparib -0.043 | [2] -0.038 | encorafenib -0.053 | [3] 0.045

SASH1 (UniProt O94885)
inactive: saracatinib -0.081 | sotrastaurin -0.043 | alvocidib -0.035 | Tubastatin A 0.04 | [1] -0.019 | defactinib -0.064 | rucaparib 0.03 | [2] -0.015 | encorafenib 0.013 | [3] -0.022

RUFY3 isoform 3 (UniProt Q7L099)
inactive: saracatinib -0.054 | sotrastaurin -0.036 | alvocidib -0.133 | Tubastatin A 0 | [1] -0.029 | defactinib -0.028 | rucaparib 0.105 | [2] -0.255 | encorafenib -0.017 | [3] -0.059

RABGAP1L isoform 3 (UniProt Q5R372)
inactive: saracatinib 0.063 | sotrastaurin -0.042 | alvocidib -0.001 | Tubastatin A -0.059 | [1] 0.018 | defactinib -0.055 | rucaparib -0.05 | [2] -0.005 | encorafenib 0.078 | [3] 0.035

RBM26 isoform 2 (UniProt Q5T8P6)
active: defactinib -0.489
inactive: saracatinib -0.01 | sotrastaurin -0.193 | alvocidib -0.226 | Tubastatin A 0.094 | [1] -0.074 | rucaparib -0.039 | [2] 0.025 | encorafenib 0.03 | [3] -0.032

RNASET2 (UniProt O00584)
UniProt O00584, sequence (O00584 whole entry, looked up): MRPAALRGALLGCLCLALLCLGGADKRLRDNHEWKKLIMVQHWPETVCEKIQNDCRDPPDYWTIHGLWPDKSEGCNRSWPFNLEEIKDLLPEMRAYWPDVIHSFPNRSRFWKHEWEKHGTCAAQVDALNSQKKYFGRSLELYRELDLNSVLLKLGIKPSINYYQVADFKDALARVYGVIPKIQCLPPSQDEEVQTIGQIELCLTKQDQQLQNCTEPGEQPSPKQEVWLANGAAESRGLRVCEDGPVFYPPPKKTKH
inactive: saracatinib 0.009 | sotrastaurin 0.01 | alvocidib 0.077 | Tubastatin A 0.003 | [1] -0.031 | defactinib -0.004 | rucaparib -0.163 | [2] -0.067 | encorafenib 0.015 | [3] -0.002

RABGGTA (UniProt Q92696)
UniProt Q92696, sequence (Q92696 whole entry, looked up): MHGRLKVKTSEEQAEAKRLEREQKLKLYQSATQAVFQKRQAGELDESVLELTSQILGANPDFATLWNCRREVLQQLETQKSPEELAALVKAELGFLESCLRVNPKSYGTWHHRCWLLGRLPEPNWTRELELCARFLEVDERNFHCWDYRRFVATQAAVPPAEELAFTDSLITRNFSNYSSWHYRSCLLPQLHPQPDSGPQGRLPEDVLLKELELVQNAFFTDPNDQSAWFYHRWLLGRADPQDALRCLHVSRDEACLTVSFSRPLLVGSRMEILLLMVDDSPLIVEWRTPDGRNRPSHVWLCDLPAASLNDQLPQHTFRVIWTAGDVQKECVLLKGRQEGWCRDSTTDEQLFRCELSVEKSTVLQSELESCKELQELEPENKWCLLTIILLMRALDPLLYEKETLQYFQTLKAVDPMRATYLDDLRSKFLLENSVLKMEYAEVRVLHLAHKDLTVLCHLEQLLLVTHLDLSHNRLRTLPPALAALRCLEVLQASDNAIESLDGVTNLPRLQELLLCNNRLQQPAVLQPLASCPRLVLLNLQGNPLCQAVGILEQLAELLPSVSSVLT
inactive: saracatinib 0.013 | sotrastaurin 0.102 | alvocidib -0.079 | Tubastatin A -0.044 | [1] -0.034 | defactinib -0.034 | rucaparib -0.015 | [2] 0.001 | encorafenib 0.004 | [3] -0.024

RANBP2 (UniProt P49792)
inactive: saracatinib -0.011 | sotrastaurin -0.06 | alvocidib -0.079 | Tubastatin A -0.016 | [1] 0.886 | defactinib -0.009 | rucaparib -0.028 | [2] -0.016 | encorafenib -0.045 | [3] -0.03

RB1 (UniProt P06400)
active: alvocidib -0.885
inactive: saracatinib 0.026 | sotrastaurin -0.038 | Tubastatin A 0.061 | [1] 0.026 | defactinib -0.176 | rucaparib -0.195 | [2] 0.016 | encorafenib 0.006 | [3] 0.019

RPTOR (UniProt Q8N122)
inactive: saracatinib -0.005 | sotrastaurin -0.01 | alvocidib 0.123 | Tubastatin A 0.027 | [1] -0.044 | defactinib -0.074 | rucaparib -0.068 | [2] 0.033 | encorafenib 0.047 | [3] -0.039

SEC16A isoform 5 (UniProt O15027)
inactive: saracatinib -0.08 | sotrastaurin -0.049 | alvocidib 0.028 | Tubastatin A 0.052 | [1] -0.085 | defactinib -0.016 | rucaparib 0.22 | [2] 0.09 | encorafenib 0.119 | [3] -0.018

RPA1 (UniProt P27694)
inactive: saracatinib -0.007 | sotrastaurin -0.016 | alvocidib -0.031 | Tubastatin A 0.039 | [1] 0.012 | defactinib -0.076 | rucaparib 0.027 | [2] -0.01 | encorafenib 0.076 | [3] -0.021

SEC31A (UniProt O94979)
inactive: saracatinib -0.086 | sotrastaurin -0.084 | alvocidib -0.006 | Tubastatin A 0.019 | [1] 0.043 | defactinib -0.036 | rucaparib 0.002 | [2] -0.015 | encorafenib 0.062 | [3] -0.03

RNPS1 (UniProt Q15287)
inactive: saracatinib 0.036 | sotrastaurin 0.013 | alvocidib -0.016 | Tubastatin A 0.107 | [1] -0.243 | defactinib -0.067 | rucaparib 0.023 | [2] -0.026 | encorafenib -0.033 | [3] -0.019

RRP9 (UniProt O43818)
UniProt O43818, sequence (O43818 whole entry, looked up): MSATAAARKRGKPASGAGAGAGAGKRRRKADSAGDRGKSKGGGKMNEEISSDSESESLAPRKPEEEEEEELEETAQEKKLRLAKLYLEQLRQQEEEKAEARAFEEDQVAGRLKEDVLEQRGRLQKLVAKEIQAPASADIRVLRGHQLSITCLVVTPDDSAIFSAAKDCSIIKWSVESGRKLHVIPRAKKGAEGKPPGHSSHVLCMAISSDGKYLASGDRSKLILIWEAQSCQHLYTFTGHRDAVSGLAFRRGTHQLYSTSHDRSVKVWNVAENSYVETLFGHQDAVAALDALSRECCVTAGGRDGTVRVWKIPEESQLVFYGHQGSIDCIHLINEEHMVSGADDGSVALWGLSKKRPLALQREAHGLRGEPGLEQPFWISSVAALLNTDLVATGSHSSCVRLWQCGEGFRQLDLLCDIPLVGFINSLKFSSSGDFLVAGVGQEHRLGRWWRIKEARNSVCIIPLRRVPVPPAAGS
inactive: saracatinib 0.08 | sotrastaurin 0.044 | alvocidib 0.057 | Tubastatin A 0 | [1] -0.069 | defactinib -0.075 | rucaparib 0.019 | [2] -0.094 | encorafenib -0.005 | [3] 0.042

RPS3A (UniProt P61247)
inactive: saracatinib -0.034 | sotrastaurin 0.015 | alvocidib 0.171 | Tubastatin A 0.075 | [1] 0.105 | defactinib 0.192 | rucaparib 0.101 | [2] 0.069 | encorafenib 0.047 | [3] -0.018

RARS (UniProt P54136)
UniProt P54136, sequence (P54136 whole entry, looked up): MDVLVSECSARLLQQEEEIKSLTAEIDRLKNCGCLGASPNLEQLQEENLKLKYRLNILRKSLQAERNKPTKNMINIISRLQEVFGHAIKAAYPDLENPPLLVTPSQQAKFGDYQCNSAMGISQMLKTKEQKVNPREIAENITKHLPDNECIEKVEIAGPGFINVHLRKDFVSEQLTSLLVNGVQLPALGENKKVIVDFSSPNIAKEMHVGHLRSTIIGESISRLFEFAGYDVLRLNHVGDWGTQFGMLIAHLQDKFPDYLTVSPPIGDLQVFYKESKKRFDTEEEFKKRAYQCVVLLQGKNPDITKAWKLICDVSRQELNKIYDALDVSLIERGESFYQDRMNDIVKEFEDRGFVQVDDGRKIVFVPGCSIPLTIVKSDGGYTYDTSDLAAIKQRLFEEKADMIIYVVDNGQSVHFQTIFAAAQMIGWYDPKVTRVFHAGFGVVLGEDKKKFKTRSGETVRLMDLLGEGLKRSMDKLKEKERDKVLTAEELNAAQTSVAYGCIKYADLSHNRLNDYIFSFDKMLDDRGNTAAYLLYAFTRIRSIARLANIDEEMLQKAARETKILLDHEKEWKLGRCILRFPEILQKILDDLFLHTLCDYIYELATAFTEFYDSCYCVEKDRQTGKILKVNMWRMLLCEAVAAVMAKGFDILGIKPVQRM
inactive: saracatinib -0.103 | sotrastaurin -0.192 | alvocidib 0.151 | Tubastatin A 0.008 | [1] -0.073 | defactinib 0.187 | rucaparib 0.367 | [2] 0.138 | encorafenib 0.217 | [3] -0.024

RPS3 (UniProt P23396)
inactive: saracatinib -0.03 | sotrastaurin 0.031 | alvocidib 0.201 | Tubastatin A 0.094 | [1] 0.082 | defactinib 0.208 | rucaparib 0.097 | [2] 0.04 | encorafenib 0.045 | [3] 0.002

RPS6KA2 isoform 2 (UniProt Q15349)
UniProt Q15349, sequence (Q15349 whole entry, looked up): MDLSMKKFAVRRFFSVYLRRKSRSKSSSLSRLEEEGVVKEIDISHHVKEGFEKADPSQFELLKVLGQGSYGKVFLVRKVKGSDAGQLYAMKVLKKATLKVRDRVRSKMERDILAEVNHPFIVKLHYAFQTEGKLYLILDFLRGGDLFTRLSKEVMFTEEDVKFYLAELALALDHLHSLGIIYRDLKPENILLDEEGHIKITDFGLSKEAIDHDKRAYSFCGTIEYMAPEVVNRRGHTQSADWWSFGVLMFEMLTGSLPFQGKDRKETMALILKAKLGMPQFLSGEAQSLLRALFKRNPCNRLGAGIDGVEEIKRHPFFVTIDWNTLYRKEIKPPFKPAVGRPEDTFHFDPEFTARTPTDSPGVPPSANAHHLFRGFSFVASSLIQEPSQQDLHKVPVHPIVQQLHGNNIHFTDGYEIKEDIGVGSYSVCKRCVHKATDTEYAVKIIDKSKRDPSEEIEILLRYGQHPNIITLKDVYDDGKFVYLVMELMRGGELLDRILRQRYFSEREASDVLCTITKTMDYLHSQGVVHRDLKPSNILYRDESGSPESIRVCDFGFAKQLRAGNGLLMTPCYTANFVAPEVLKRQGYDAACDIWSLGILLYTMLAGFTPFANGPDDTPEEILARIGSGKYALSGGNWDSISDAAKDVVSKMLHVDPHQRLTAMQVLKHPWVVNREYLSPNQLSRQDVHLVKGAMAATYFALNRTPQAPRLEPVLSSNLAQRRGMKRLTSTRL
inactive: saracatinib 0 | sotrastaurin -0.049 | alvocidib -0.019 | Tubastatin A -0.01 | defactinib -0.209 | rucaparib -0.049 | [2] -0.08 | encorafenib 0.014 | [3] -0.009
active: [1] -0.422

RIOK2 (UniProt Q9BVS4)
inactive: saracatinib -0.073 | sotrastaurin 0.033 | alvocidib 0.169 | Tubastatin A 0.067 | [1] 0.195 | defactinib 0.138 | rucaparib 0.014 | [2] 0.069 | encorafenib 0.05 | [3] -0.009

ROCK2 (UniProt O75116)
inactive: saracatinib 0.02 | sotrastaurin -0.096 | alvocidib -0.01 | Tubastatin A -0.001 | [1] -0.062 | defactinib -0.097 | rucaparib -0.027 | [2] 0.212 | encorafenib 0.042 | [3] -0.003

RFC3 (UniProt P40938)
UniProt P40938, sequence (P40938 whole entry, looked up): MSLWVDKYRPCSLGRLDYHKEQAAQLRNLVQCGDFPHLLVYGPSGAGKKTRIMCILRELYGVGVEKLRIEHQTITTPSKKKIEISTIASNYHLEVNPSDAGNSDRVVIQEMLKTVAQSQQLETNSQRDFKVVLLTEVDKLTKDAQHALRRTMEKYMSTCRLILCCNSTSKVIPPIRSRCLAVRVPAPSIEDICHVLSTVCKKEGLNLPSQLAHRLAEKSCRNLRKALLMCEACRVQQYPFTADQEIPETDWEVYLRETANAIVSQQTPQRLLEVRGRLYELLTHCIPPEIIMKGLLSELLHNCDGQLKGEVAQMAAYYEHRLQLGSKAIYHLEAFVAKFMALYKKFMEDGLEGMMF
inactive: saracatinib -0.021 | sotrastaurin 0.032 | alvocidib -0.036 | Tubastatin A 0.023 | [1] 0.031 | defactinib -0.052 | rucaparib -0.011 | [2] 0.007 | encorafenib 0.062 | [3] -0.058

RPS16 (UniProt P62249)
inactive: saracatinib -0.085 | sotrastaurin 0.004 | alvocidib 0.193 | Tubastatin A 0.05 | [1] 0.108 | defactinib 0.185 | rucaparib 0.126 | [2] 0.056 | encorafenib 0.033 | [3] 0.004

SKP1 (UniProt P63208)
UniProt P63208, sequence (P63208 whole entry, looked up): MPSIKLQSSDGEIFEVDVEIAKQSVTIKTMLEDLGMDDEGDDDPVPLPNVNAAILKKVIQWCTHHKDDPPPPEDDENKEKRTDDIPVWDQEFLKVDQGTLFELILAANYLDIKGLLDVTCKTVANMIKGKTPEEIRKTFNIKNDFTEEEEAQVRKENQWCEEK
inactive: saracatinib 0.157 | sotrastaurin -0.023 | alvocidib -0.032 | Tubastatin A 0.002 | [1] 0.165 | defactinib 0.066 | rucaparib -0.051 | [2] 0.028 | encorafenib -0.005 | [3] 0.072

REL (UniProt Q04864)
inactive: saracatinib -0.028 | sotrastaurin -0.049 | alvocidib -0.059 | Tubastatin A 0.008 | [1] 0.052 | defactinib -0.12 | rucaparib 0.089 | [2] -0.013 | encorafenib -0.046 | [3] -0.016

RNASEH2A (UniProt O75792)
inactive: saracatinib -0.071 | sotrastaurin 0.029 | alvocidib -0.107 | Tubastatin A 0.033 | [1] 0.029 | defactinib 0.117 | rucaparib 0.018 | [2] 0.033 | encorafenib -0.003 | [3] 0.096

SCAMP2 (UniProt O15127)
UniProt O15127, sequence (O15127 whole entry, looked up): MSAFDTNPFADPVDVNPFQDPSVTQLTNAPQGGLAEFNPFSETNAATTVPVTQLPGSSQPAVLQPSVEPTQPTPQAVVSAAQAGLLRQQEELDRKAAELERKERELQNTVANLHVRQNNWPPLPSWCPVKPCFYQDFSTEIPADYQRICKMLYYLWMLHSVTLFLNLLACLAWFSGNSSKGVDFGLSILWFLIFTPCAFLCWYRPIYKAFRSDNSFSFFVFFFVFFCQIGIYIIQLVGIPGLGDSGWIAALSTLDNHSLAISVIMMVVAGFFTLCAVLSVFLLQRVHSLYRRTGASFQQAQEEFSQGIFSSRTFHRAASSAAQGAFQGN
inactive: saracatinib 0.084 | sotrastaurin 0.096 | alvocidib -0.155 | Tubastatin A 0.019 | [1] 0.027 | defactinib -0.086 | rucaparib -0.321 | [2] 0.028 | encorafenib 0.349 | [3] 0.101

RGS10 (UniProt O43665)
UniProt O43665, sequence (O43665 whole entry, looked up): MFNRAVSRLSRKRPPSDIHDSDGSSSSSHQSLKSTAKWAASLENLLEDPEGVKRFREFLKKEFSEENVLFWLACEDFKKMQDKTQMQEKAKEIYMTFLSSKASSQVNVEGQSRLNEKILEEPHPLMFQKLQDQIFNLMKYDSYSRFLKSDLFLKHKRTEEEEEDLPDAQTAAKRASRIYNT
inactive: saracatinib 0.033 | sotrastaurin -0.023 | alvocidib -0.042 | Tubastatin A 0.049 | [1] 0.014 | defactinib -0.11 | rucaparib 0.038 | [2] 0 | encorafenib -0.001 | [3] -0.002
